{
  "source": "the supplement of paper PMC6555819",
  "data": [
    {"tested_on": "VDR:RXRa (NR concentration 270 nM, RXRa partner concentration 90 nM)", "assay": "PBM binding z-score (relative to random genomic background probes); higher = stronger binding; sequences stand for … in GC…GCGATTGACAGCGTAGAATGAAGG", "experimental": "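Protein-binding microarray (Agilent 4x180K custom design, double-stranded 60-nt probes: 5' GC cap, 34-nt variable region, 24-nt constant primer region; full probe sequence given). Purified or IVT nuclear receptor:RXRα heterodimers (3:1 NR:RXRα, mostly 270:90 nM) or homodimers were incubated for 1 h in PBS with 2% milk and no ligand, then detected with Alexa488 antibodies. Fluorescence from o1-orientation probes (~5 replicates averaged) was converted to z-scores against 500 random hg19 background probes. Variable regions are seed direct-repeat (DR0–DR5) sites, all their single-nucleotide variants and half-site ablations.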", "values": [
      {"sequence": "TCTAGTTGGTCAAAGGTCACACTCTCGAAATGCG", "PBM binding z-score": 5},
      {"sequence": "ACTTACGGGTCAACGCGGTTATAGCACGCGTATA", "PBM binding z-score": 6.31},
      {"sequence": "CCTTACGGTTCACTCCAGGTTATAGCATCGGAGT", "PBM binding z-score": 3.4},
      {"sequence": "ATCTCTAGGTAAGACACAGTTCAGTGAAGAACGC", "PBM binding z-score": 1.14},
      {"sequence": "TCTATTAATTGAAGGGCAACCGACGAGTCCGTTT", "PBM binding z-score": 1.05},
      {"sequence": "CCTCGGAGGACAACAGGAGTTCAGAGCTGCCAGA", "PBM binding z-score": 1.14},
      {"sequence": "CGCCCAAGGTCAGAGAGGTCAGTGAATGCCGAGT", "PBM binding z-score": 7.36},
      {"sequence": "TCGAGTAGGCTAGTCGGGGCATTCAGCCAACATA", "PBM binding z-score": -0.402},
      {"sequence": "CGTCCTAGGTCAAGGTCAGTGAAAGAGACTCGAA", "PBM binding z-score": 3.2},
      {"sequence": "GTTAGTTGGTCAGTAAAAGGTCACACACCGGTCG", "PBM binding z-score": 4.28},
      {"sequence": "TCATATAGGTAAAAGGTGAAACTCGGTGTGGTAA", "PBM binding z-score": 2.04},
      {"sequence": "ACCTCTAGGTAACAAGTTCAGTGAAAGAGAGGAC", "PBM binding z-score": 1.59},
      {"sequence": "TGTCAAAGTTCAAAGGTAACGTCAGTATCCACAC", "PBM binding z-score": 5.11},
      {"sequence": "ACTAGTTGGTCAGCTGAGGTCACGCACAATTCGG", "PBM binding z-score": 5.09},
      {"sequence": "CAAACTAGGTCACGGTCAAAGTCGGTTTGTGCCA", "PBM binding z-score": 3.33},
      {"sequence": "TCATATAGGTAAAAGCTGAAAGTCGGTGTGGTAA", "PBM binding z-score": 0.748},
      {"sequence": "CCGACTGGGGCAAAGTTTACCATACTCAGTACGA", "PBM binding z-score": 0.062},
      {"sequence": "AGAATGAGGTTAAGATCTGGGAAACAGAATACAT", "PBM binding z-score": 1.13},
      {"sequence": "GCAGACAGGTGGAACGCAGGTAACTCAGGGTGGC", "PBM binding z-score": -0.675},
      {"sequence": "TCTCGGAGGACACGAAAGGTCAAAGCTCGACATC", "PBM binding z-score": 4.67},
      {"sequence": "CCTGCTAGGTAAATGGTCAGCTAAAGCAGCTCGC", "PBM binding z-score": -0.541},
      {"sequence": "CCTTGGAGGACAACAGGAGGTCAGAGCTGCCAGA", "PBM binding z-score": 1.99},
      {"sequence": "TGTCAAAGTGCAAAGGTAACGTAAGTATCCACAC", "PBM binding z-score": 1.59},
      {"sequence": "ATCGAAAGGTCGTAAGGTGAGTATACAGAAAGGC", "PBM binding z-score": 3.26},
      {"sequence": "CCTCGTAGGACAGAAGGTCAGAGCTGTCCGCTTT", "PBM binding z-score": 1.13},
      {"sequence": "CGAACTAGGTCAAGGACATTGAATCTCCGCACGC", "PBM binding z-score": 1.73},
      {"sequence": "CAAACTGGGTCAAGGTCAAAGTCGGTTTGTGCCA", "PBM binding z-score": 5.18},
      {"sequence": "TCTTGTAGATCAAGCAGGTCAAGAAAGCCTGAGT", "PBM binding z-score": 2.28},
      {"sequence": "AGAACGAGGGCACGCTGAGTTGATAGCGGAGTAG", "PBM binding z-score": 2.13},
      {"sequence": "AGAATGAGGTTATACGTAGATCCGGGAAGAAAGT", "PBM binding z-score": 1.15},
      {"sequence": "CGTCCAAGGTCAGAGAGGTCAGCGAATGCCGAGT", "PBM binding z-score": 7.48},
      {"sequence": "GCGACTGGGGCATCAGCAGGTTACAATAACTTAA", "PBM binding z-score": -0.29},
      {"sequence": "TAGCCTAGGTCTGATCGGGCCAGTATACGCTATA", "PBM binding z-score": -0.771},
      {"sequence": "CCCACTGGGGCAGAAAGGTTACCATACCATCCGG", "PBM binding z-score": 0.905},
      {"sequence": "CCTGCTAGGTAATGGTCAGCTAATCTACAGTATG", "PBM binding z-score": -0.407},
      {"sequence": "CTCCCAAGGTGAACAAGGTCGTTGATTACTATTC", "PBM binding z-score": 6.09},
      {"sequence": "CGAACTGGGTCAAGGACAGTGAATCTCCGCACGC", "PBM binding z-score": 1.46},
      {"sequence": "TCAGACAAGTGAAGGTAACTCAGGTACGCAGTCG", "PBM binding z-score": 0.46},
      {"sequence": "TCTTGTAGATCAACAGGAGGTTACGAAAGATCGA", "PBM binding z-score": 0.945},
      {"sequence": "TCTAGTTGGTCACGGAGGTCACGCACGACGGGTA", "PBM binding z-score": 5.99}
    ]}
  ]
}
